We go through 18 sequences from paper PMC11006913.

Holding throughout (test): PBM; 200 nM protein, PBS
Holding throughout (settings): dsDNA, one strand shown

Assay [1] has as its target CRX (Homo sapiens, UniProt O43186 26-111).
The target of assay [2] is CRX (Homo sapiens, UniProt O43186 26-111, E42D).
Another assay deals with PITX2 (Homo sapiens, UniProt Q99697 72-157).
Assay [3] deals with CRX (Homo sapiens, UniProt O43186 26-111, R41L).
The target in assay [4] is VAX1 (Homo sapiens, UniProt Q5SQQ9 86-172).
VAX1 (Homo sapiens, UniProt Q5SQQ9 86-172), sequence (Q5SQQ9 86-172): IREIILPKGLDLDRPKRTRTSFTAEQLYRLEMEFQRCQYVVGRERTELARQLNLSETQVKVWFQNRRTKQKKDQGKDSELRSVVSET
Assay [5] deals with VAX1 (Homo sapiens, UniProt Q5SQQ9 86-172, T142I).
VAX1 (Homo sapiens, UniProt Q5SQQ9 86-172, T142I), sequence (Q5SQQ9 86-172 T142I): as the sequence (Q5SQQ9 86-172) above, with T57I counted along it
For assay [6], the target named is VAX1 (Homo sapiens, UniProt Q5SQQ9 86-172, K157R).
VAX1 (Homo sapiens, UniProt Q5SQQ9 86-172, K157R), sequence (Q5SQQ9 86-172 K157R): as the sequence (Q5SQQ9 86-172) above, with K72R counted along it

CRX (Homo sapiens, UniProt O43186 26-111, E42D), sequence (O43186 26-111 E42D): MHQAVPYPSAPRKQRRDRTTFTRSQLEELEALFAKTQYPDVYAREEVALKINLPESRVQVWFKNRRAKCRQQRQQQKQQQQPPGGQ
CRX (Homo sapiens, UniProt O43186 26-111, R41L), sequence (O43186 26-111 R41L): as the sequence (O43186 26-111 E42D) above, with R16L, D17E counted along it
CRX (Homo sapiens, UniProt O43186 26-111), sequence (O43186 26-111): as the sequence (O43186 26-111 E42D) above, with D17E counted along it

For GTTGGCCA, the binding signal with CRX [1] was 8.35 upbm affinity estimate (log intensity, higher = more binding, comparable within an allelic series); with CRX [2], 8.33 upbm affinity estimate (log intensity, higher = more binding, comparable within an allelic series); with PITX2, 8.06 upbm affinity estimate (log intensity, higher = more binding, comparable within an allelic series); with CRX [3], 8.24 upbm affinity estimate (log intensity, higher = more binding, comparable within an allelic series).

For the sequence AAGGATTA, the binding signal was 13.4 upbm affinity estimate (log intensity, higher = more binding, comparable within an allelic series) with CRX [1]; 13.4 upbm affinity estimate (log intensity, higher = more binding, comparable within an allelic series) with CRX [2]; 13.2 upbm affinity estimate (log intensity, higher = more binding, comparable within an allelic series) with PITX2; 13.4 upbm affinity estimate (log intensity, higher = more binding, comparable within an allelic series) in the assay with CRX [3].

GGATTAGA: the binding signal with CRX [1] is 13.3 upbm affinity estimate (log intensity, higher = more binding, comparable within an allelic series); with CRX [2], 13.2 upbm affinity estimate (log intensity, higher = more binding, comparable within an allelic series); with PITX2, 13.1 upbm affinity estimate (log intensity, higher = more binding, comparable within an allelic series); with CRX [3], 13.1 upbm affinity estimate (log intensity, higher = more binding, comparable within an allelic series).

As for CGTTAATC, the binding signal with CRX [1] is 12.8 upbm affinity estimate (log intensity, higher = more binding, comparable within an allelic series); in the assay with CRX [2], 12.6 upbm affinity estimate (log intensity, higher = more binding, comparable within an allelic series); with PITX2 it was 12.4 upbm affinity estimate (log intensity, higher = more binding, comparable within an allelic series); with CRX [3], 12.3 upbm affinity estimate (log intensity, higher = more binding, comparable within an allelic series).

As for CTAATCCA, the binding signal in the assay with CRX [1] is 13.3 upbm affinity estimate (log intensity, higher = more binding, comparable within an allelic series); with CRX [2], 13.3 upbm affinity estimate (log intensity, higher = more binding, comparable within an allelic series); with PITX2, 13.2 upbm affinity estimate (log intensity, higher = more binding, comparable within an allelic series); with CRX [3] it was 13 upbm affinity estimate (log intensity, higher = more binding, comparable within an allelic series).

Regarding GGGGATTA, the binding signal with CRX [1] is 13.7 upbm affinity estimate (log intensity, higher = more binding, comparable within an allelic series); in the assay with CRX [2], 13.8 upbm affinity estimate (log intensity, higher = more binding, comparable within an allelic series); in the assay with PITX2, 13.5 upbm affinity estimate (log intensity, higher = more binding, comparable within an allelic series); with CRX [3] it was 13.8 upbm affinity estimate (log intensity, higher = more binding, comparable within an allelic series).

In the case of GAGATTAA, the binding signal in the assay with CRX [1] was 13.1 upbm affinity estimate (log intensity, higher = more binding, comparable within an allelic series); in the assay with CRX [2], 13.1 upbm affinity estimate (log intensity, higher = more binding, comparable within an allelic series); with PITX2 it was 12.8 upbm affinity estimate (log intensity, higher = more binding, comparable within an allelic series); with CRX [3] it was 12.8 upbm affinity estimate (log intensity, higher = more binding, comparable within an allelic series).

In the case of CTGGATTA, the binding signal is 13.1 upbm affinity estimate (log intensity, higher = more binding, comparable within an allelic series) in the assay with CRX [1]; 13.1 upbm affinity estimate (log intensity, higher = more binding, comparable within an allelic series) with CRX [2]; 13 upbm affinity estimate (log intensity, higher = more binding, comparable within an allelic series) with PITX2; 12.9 upbm affinity estimate (log intensity, higher = more binding, comparable within an allelic series) with CRX [3].

For AGGATTAC, the binding signal with CRX [1] is 13.1 upbm affinity estimate (log intensity, higher = more binding, comparable within an allelic series); with CRX [2] it was 13 upbm affinity estimate (log intensity, higher = more binding, comparable within an allelic series); with PITX2, 12.9 upbm affinity estimate (log intensity, higher = more binding, comparable within an allelic series); in the assay with CRX [3] it was 13 upbm affinity estimate (log intensity, higher = more binding, comparable within an allelic series).

In the case of GCGCACGC, the binding signal in the assay with CRX [1] is 8.22 upbm affinity estimate (log intensity, higher = more binding, comparable within an allelic series); in the assay with CRX [2] it was 8.37 upbm affinity estimate (log intensity, higher = more binding, comparable within an allelic series); in the assay with PITX2, 7.91 upbm affinity estimate (log intensity, higher = more binding, comparable within an allelic series); in the assay with CRX [3], 8.29 upbm affinity estimate (log intensity, higher = more binding, comparable within an allelic series).

In the case of TAATCTCA, the binding signal is 12.7 upbm affinity estimate (log intensity, higher = more binding, comparable within an allelic series) with CRX [1]; 12.7 upbm affinity estimate (log intensity, higher = more binding, comparable within an allelic series) with CRX [2]; 12.4 upbm affinity estimate (log intensity, higher = more binding, comparable within an allelic series) in the assay with PITX2; 12.4 upbm affinity estimate (log intensity, higher = more binding, comparable within an allelic series) with CRX [3].

GGGATTAA: the binding signal with CRX [1] is 13.7 upbm affinity estimate (log intensity, higher = more binding, comparable within an allelic series); with CRX [2], 13.8 upbm affinity estimate (log intensity, higher = more binding, comparable within an allelic series); with PITX2, 13.6 upbm affinity estimate (log intensity, higher = more binding, comparable within an allelic series); with CRX [3] it was 13.7 upbm affinity estimate (log intensity, higher = more binding, comparable within an allelic series).

Turning to ATAATCCA, the binding signal with CRX [1] is 13.2 upbm affinity estimate (log intensity, higher = more binding, comparable within an allelic series); with CRX [2], 13.3 upbm affinity estimate (log intensity, higher = more binding, comparable within an allelic series); with PITX2, 13 upbm affinity estimate (log intensity, higher = more binding, comparable within an allelic series); with CRX [3] it was 13.3 upbm affinity estimate (log intensity, higher = more binding, comparable within an allelic series).

In the case of AGAGATTA, the binding signal is 13.1 upbm affinity estimate (log intensity, higher = more binding, comparable within an allelic series) with CRX [1]; 13.1 upbm affinity estimate (log intensity, higher = more binding, comparable within an allelic series) with CRX [2]; 12.7 upbm affinity estimate (log intensity, higher = more binding, comparable within an allelic series) with PITX2; 13 upbm affinity estimate (log intensity, higher = more binding, comparable within an allelic series) with CRX [3].

In the case of GGATTAAA, the binding signal was 13.5 upbm affinity estimate (log intensity, higher = more binding, comparable within an allelic series) with CRX [1]; 13.6 upbm affinity estimate (log intensity, higher = more binding, comparable within an allelic series) with CRX [2]; 13.3 upbm affinity estimate (log intensity, higher = more binding, comparable within an allelic series) in the assay with PITX2; 13.4 upbm affinity estimate (log intensity, higher = more binding, comparable within an allelic series) in the assay with CRX [3].

For the sequence CGCTGCCG, the binding signal in the assay with CRX [1] is 8.07 upbm affinity estimate (log intensity, higher = more binding, comparable within an allelic series); with CRX [2] it was 8.09 upbm affinity estimate (log intensity, higher = more binding, comparable within an allelic series); in the assay with VAX1 [4], 6.84 upbm affinity estimate (log intensity, higher = more binding, comparable within an allelic series); in the assay with VAX1 [5], 7.05 upbm affinity estimate (log intensity, higher = more binding, comparable within an allelic series); with CRX [3], 8.04 upbm affinity estimate (log intensity, higher = more binding, comparable within an allelic series); with VAX1 [6], 6.97 upbm affinity estimate (log intensity, higher = more binding, comparable within an allelic series).

Consider ATAATCTC, for which the binding signal was 13.1 upbm affinity estimate (log intensity, higher = more binding, comparable within an allelic series) in the assay with CRX [1]; 13.1 upbm affinity estimate (log intensity, higher = more binding, comparable within an allelic series) with CRX [2]; 12.7 upbm affinity estimate (log intensity, higher = more binding, comparable within an allelic series) with PITX2; 13.1 upbm affinity estimate (log intensity, higher = more binding, comparable within an allelic series) in the assay with CRX [3].

Consider GCGGATTA, for which the binding signal was 13.6 upbm affinity estimate (log intensity, higher = more binding, comparable within an allelic series) with CRX [1]; 13.7 upbm affinity estimate (log intensity, higher = more binding, comparable within an allelic series) with CRX [2]; 13.3 upbm affinity estimate (log intensity, higher = more binding, comparable within an allelic series) in the assay with PITX2; 13.6 upbm affinity estimate (log intensity, higher = more binding, comparable within an allelic series) in the assay with CRX [3].
